# PubChem BioAssay (NCI)
# About 83,000 compounds went through this panel and 20% of them were active in at least one assay; those are over-represented in the sample as a whole.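 Step 1: grow cells in 96-well plates. Step 2: add test compound at a single concentration. Step 3: incubate 48 h. Step 4: record percent growth.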 A number with no mark means an inactive call. Activity calls are given as the source filed them. The calls were made as follows: active = growth percent below 10; inactive = the rest.
# Legend:
# Assay in all cases: NCI-60 one-dose screen, 48 h (100 = growth as untreated, 0 = no growth, -100 = all killed)
# Conditions in all cases: 10 µM unless noted
# DU-145 prostate = test system: DU-145 prostate
# K-562 leukemia = test system: K-562 leukemia
# MALME-3M melanoma = test system: MALME-3M melanoma
# MDA-MB-231 breast = test system: MDA-MB-231 breast
# RXF 393 renal = test system: RXF 393 renal
# SF-268 CNS = test system: SF-268 CNS
# SF-295 CNS = test system: SF-295 CNS
# SF-539 CNS = test system: SF-539 CNS
# UACC-257 melanoma = test system: UACC-257 melanoma
# M14 melanoma = test system: M14 melanoma
SMILES,growth (DU-145 prostate),growth (K-562 leukemia),growth (MALME-3M melanoma),growth (MDA-MB-231 breast),growth (RXF 393 renal),growth (SF-268 CNS),growth (SF-295 CNS),growth (SF-539 CNS),growth (UACC-257 melanoma),growth (M14 melanoma)
CCOC(=O)c1c(N)c(C#N)cn1Cc1ccc(Cl)cc1Cl,93.5%,24.8%,85.6%,43.9%,63.1%,80.5%,80.2%,73.3%,92.7%,72.4%
CC(=O)C1=C(C)NC(NNc2ccccc2)=NC1c1ccc([N+](=O)[O-])cc1 (stereo not given),99.4%,49%,116%,88.1%,102%,80.7%,87.4%,99.9%,104%,101%
Cn1cc(-c2nnc(N)nc2-c2c[nH]c3ccc(Br)cc23)c2cc(Br)ccc21,109%,105%,108%,98.7%,93.1%,106%,100%,102%,108%,102%
COc1ccc(Cn2cc(C#N)c(N)c2C(C)=O)cc1,107%,103%,102%,94.8%,102%,96.5%,110%,99.5%,106%,110%
CC(=O)OC[C@@]12Oc3c(cccc3-c3ccc(O)c4c3O[C@]3(COC(C)=O)C(=C4O)C(=O)C[C@H](C)[C@@H]3OC(C)=O)C(O)=C1C(=O)C[C@H](C)[C@@H]2OC(C)=O,20.7%,11.6%,-15.5% (active),5.9% (active),11.9%,17.2%,-21.9% (active),18.4%,-8.95% (active),21.8%
CS(=O)(=O)c1ccc(/C(=N/N=C(N)N)c2ccc(Cl)cc2)cc1,101%,40.7%,81.6%,96.1%,82.6%,80.7%,95.4%,91.8%,90.2%,72.8%
CCOC(=O)C1=C(C)NC(C)=C(C(=O)OCc2ccccc2)C1c1cccc(C#N)c1 (stereo not given),57.2%,16.9%,38%,52.3%,44.5%,57.1%,15.5%,23.1%,55.9%,14.6%
O=C(CSc1nc2ccccc2c(=O)n1-c1ccc(Cl)cc1)N/N=C/c1ccc(Oc2ccc(Cl)cc2)cc1,13.1%,23%,-39.4% (active),30.4%,-43.8% (active),55.8%,64.7%,69.7%,59%,-39.4% (active)
O=C(CCCCCCN1CC(=O)N2[C@@H](c3cccs3)c3[nH]c4ccccc4c3C[C@H]2C1=O)NO,90.2%,64.7%,27.2%,93.7%,89.3%,101%,96.9%,73.8%,66.9%,84.3%
CC1=C(C)C(=O)C(Nc2ccc(C)c(C)c2)=C(Br)C1=O,109%,-2.41% (active),114%,65.1%,87.9%,98.4%,92.9%,98.9%,98.5%,96.5%
COc1cc(C(=O)c2cc(C(C)=O)c3ccc(C)cn23)cc(OC)c1OC,66.9%,19.2%,43.9%,55.2%,58.6%,61.3%,7.71% (active),34.7%,76.7%,16.1%
C#C[C@]1(O)CC[C@H]2[C@@H]3CC=C4c5sc(N(C)c6ccccc6)nc5CC[C@]4(C)[C@H]3CC[C@@]21C,95.4%,2.88% (active),110%,98.6%,75.8%,88%,68.8%,48.7%,90.8%,54.3%
O=C(N/N=C/c1cc2ccccc2nc1Cl)c1cc(-c2nc3ccccc3[nH]2)nc2ccccc12,87.7%,83.6%,124%,99%,96.2%,87.8%,89.7%,103%,118%,109%
CN1CCN(c2ccc(Nc3nc(NCCNS(=O)(=O)c4ccccc4)c4sccc4n3)cc2)CC1,106%,84%,104%,102%,87.3%,79.6%,105%,95.4%,114%,106%
CN1CCN(c2ccc(Nc3nc(NCCNS(=O)(=O)c4ccc(Cl)cc4)c4sccc4n3)cc2)CC1,98.2%,9.68% (active),105%,95%,41.2%,70%,97.9%,85.5%,87.5%,102%
CC[C@]12CC(C(=O)OC)=C3Nc4ccccc4[C@@]34CCN(C14)[C@@H]1c3cc4c(cc3O[C@@H]1[C@H]2O)NC1=C(C(=O)OC)C[C@@]2(CC)C3N(CC[C@@]143)C[C@H]1O[C@H]12 (stereo not given in full),41.9%,6.04% (active),5.67% (active),22.2%,-17.9% (active),29.4%,9.12% (active),15.5%,24.8%,17.6%
CN(C)CCCOc1ccc(C(=C(c2ccccc2)C2CCCC2)c2ccc(OCCCN(C)C)cc2)cc1,-99% (active),-4.67% (active),-89.6% (active),-86.4% (active),-83.1% (active),-81.9% (active),-82% (active),-89.4% (active),-88.7% (active),-80.7% (active)
COc1ccc2c(c1)C=CC1(O2)Oc2ccc(OC)cc2C=C1C (stereo not given),34.1%,8.41% (active),55.2%,2.14% (active),-12.3% (active),54.4%,7.92% (active),-11% (active),73%,3.03% (active)
CN1CCN(c2ccc(Nc3nc(NCCNS(=O)(=O)c4ccc5ccccc5c4)c4sccc4n3)cc2)CC1,84%,1.59% (active),2.39% (active),74.3%,29.4%,63.3%,102%,65%,65.7%,-82.6% (active)
CCC(=C(c1ccc(OCCN2CCCCCC2)cc1)c1ccc(OCCN2CCCCCC2)cc1)c1ccc(Cl)cc1,39.4%,-32.8% (active),-55.4% (active),33.6%,-72.3% (active),56%,-77.3% (active),-79.6% (active),-55.8% (active),-74.4% (active)
Cc1ccccc1N1CCN(C2=C(Cl)C(=O)c3ncccc3C2=O)CC1,20.3%,7.01% (active),-14.5% (active),88.3%,-10.9% (active),80.2%,86.8%,78.9%,21.7%,36.2%
NC(=O)c1ncn2c(=O)n(CCF)nnc12,38.6%,26.7%,72.8%,66.8%,96.6%,57.3%,34.7%,63.9%,80.9%,33.9%
COc1ccc(N2CCN(C3=C(Cl)C(=O)c4ncccc4C3=O)CC2)cc1,5.58% (active),6.59% (active),23.7%,62.5%,15.2%,86%,108%,89.6%,24.6%,45.6%
FC(F)(F)c1cc(Br)cc(-c2cc(-c3ccc4c(c3)OCCO4)[nH]n2)c1,23.8%,14.6%,48.4%,1.68% (active),31.6%,41.7%,12.3%,-5.31% (active),80.4%,20.1%
CCN(CC)CCOc1ccc(C(=C(c2ccccc2)C2CCCC2)c2ccc(OCCN(CC)CC)cc2)cc1,38.3%,8.22% (active),-0.396% (active),24.7%,-33.4% (active),25.5%,60.6%,9.14% (active),14.3%,30.8%
COC(=O)c1ccc(NC2=C(Cl)C(=O)C(C)=C(C)C2=O)cc1,85.3%,4.61% (active),85%,68.9%,65.8%,87.3%,36.6%,65.9%,79.5%,45.8%
